Assay results taken from PubChem BioAssay (EPA / NIEHS).
Inconclusive results are not listed. The source made the active and inactive calls. Rule for the calls, unless noted: active = hit-call score of the fitted dose curve at least 0.9, where 1 is the maximum; inconclusive = response in the unintended direction; inactive = score below 0.9.

Target: human Serotonin, 5-Hydroxytryptamine Receptor 3 (5HT3), HTR3A (gene 3359) (UniProt P46098)
Test: NVS_LGIC_h5HT3: NovaScreen (NVS) Ligand-Gated Ion Channel Assay for human Serotonin, 5-Hydroxytryptamine Receptor 3 (5HT3) (AID 2283325)
Procedure, shortened: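 Radioligand displacement binding to human 5-HT3 from HEK293 membranes, read by filter-based scintillation counting after 1 h. Screen at 25 uM in duplicate; chemicals passing threshold were retested in concentration-response up to 50 uM.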

Chain of human Serotonin, 5-Hydroxytryptamine Receptor 3 (5HT3), HTR3A (gene 3359) (P46098 whole entry, looked up): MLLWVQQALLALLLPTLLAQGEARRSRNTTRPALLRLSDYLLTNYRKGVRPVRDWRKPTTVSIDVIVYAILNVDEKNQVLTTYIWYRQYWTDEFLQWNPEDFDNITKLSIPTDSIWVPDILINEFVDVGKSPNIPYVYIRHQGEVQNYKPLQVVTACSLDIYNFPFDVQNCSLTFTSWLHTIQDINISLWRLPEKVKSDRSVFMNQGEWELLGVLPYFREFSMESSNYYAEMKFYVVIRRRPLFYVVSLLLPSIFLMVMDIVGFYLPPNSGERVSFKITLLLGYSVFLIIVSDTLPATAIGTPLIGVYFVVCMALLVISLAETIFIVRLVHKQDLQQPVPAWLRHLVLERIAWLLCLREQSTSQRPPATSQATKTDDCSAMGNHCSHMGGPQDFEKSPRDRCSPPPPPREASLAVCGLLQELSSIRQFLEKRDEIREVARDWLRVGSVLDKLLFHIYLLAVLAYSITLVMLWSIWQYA

SMILES	AC50	outcome
OCC(O)CO	25 µM (active)	
Cc1cn([C@H]2C=C[C@@H](CO)O2)c(=O)[nH]c1=O	8.81 µM (active)	
CCCCCCCCCCCCCCOS(=O)(=O)O	25 µM (active)	
C/C=C/C=C/C(=O)O		inactive

Target: rat Thyrotropin Releasing Hormone Receptor (TRH), Trhr (gene 25570) (UniProt Q01717)
Test: NVS_GPCR_rTRH: NovaScreen (NVS) G Protein-Coupled Receptor Assay for rat Thyrotropin Releasing Hormone Receptor (TRH) (AID 2283329);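 note: hit means lower bound tracer signal versus DMSO baseline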
Procedure, shortened: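 Test compounds are screened at 25 uM in duplicate against radioligand binding in rat forebrain membranes, with active pairs followed up over a concentration range. Detection uses filter-based radiodetection after a 4 h exposure.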

Chain of rat Thyrotropin Releasing Hormone Receptor (TRH), Trhr (gene 25570) (Q01717 whole entry, looked up): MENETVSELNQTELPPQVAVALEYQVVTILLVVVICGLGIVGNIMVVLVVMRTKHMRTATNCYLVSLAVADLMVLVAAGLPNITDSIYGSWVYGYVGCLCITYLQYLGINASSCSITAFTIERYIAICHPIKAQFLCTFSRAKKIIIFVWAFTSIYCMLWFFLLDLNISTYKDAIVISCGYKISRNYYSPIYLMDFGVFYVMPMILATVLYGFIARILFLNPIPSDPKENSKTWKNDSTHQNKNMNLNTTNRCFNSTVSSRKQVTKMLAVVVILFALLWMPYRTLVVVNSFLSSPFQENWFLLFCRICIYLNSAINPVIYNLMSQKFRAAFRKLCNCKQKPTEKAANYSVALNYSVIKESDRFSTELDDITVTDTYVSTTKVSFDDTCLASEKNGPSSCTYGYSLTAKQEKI

SMILES	outcome	AC50
C#CC(O)C(CC)CCCC (stereo not drawn)	inactive	
O=C1CCCCC1	inactive	
O=[Si]=O	inactive	
CC(=O)[C@@]1(O)CC[C@H]2[C@@H]3CCC4=CC(=O)CC[C@]4(C)[C@H]3CC[C@@]21C	inactive	
O=C(O)CN(CC(=O)O)CC(=O)O		5.7 µM (active)
CS(=O)(=O)c1ccc([C@@H](C[C@H]2CCC(=O)C2)C(=O)Nc2cnccn2)cc1Cl	inactive	

Target: human Peripheral-type Benzodiazepine Receptor (PBR), TSPO (gene 706) (UniProt P30536)
Test: NVS_MP_hPBR: NovaScreen (NVS) Membrane Protein Assay for human Peripheral-type Benzodiazepine Receptor (PBR) (AID 2283331);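 note: hits reduce radioligand binding relative to DMSO baseline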
Procedure, shortened: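 Human colonic cell membranes were incubated with test chemical for 1 hour; radioligand binding was measured by filter-based scintillation counting. Primary screen ran in duplicate at 25 uM, with actives followed in concentration series; loss of signal versus DMSO baseline.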

Chain of human Peripheral-type Benzodiazepine Receptor (PBR), TSPO (gene 706) (P30536 whole entry, looked up): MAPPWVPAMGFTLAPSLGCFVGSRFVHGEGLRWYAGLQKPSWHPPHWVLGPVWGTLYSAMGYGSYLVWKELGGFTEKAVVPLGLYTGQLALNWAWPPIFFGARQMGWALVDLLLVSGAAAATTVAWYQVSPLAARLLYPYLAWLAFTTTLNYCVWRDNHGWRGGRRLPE

SMILES	outcome	AC50
CC(COCC(C)OC(=O)c1ccccc1)OC(=O)c1ccccc1 (stereo not drawn)	inactive	
Oc1ccc(O)cc1	inactive	
CC(C)(O)c1ccc(CNC(=O)c2cccnc2Oc2ccc(F)cc2)cc1		8.65 µM (active)
CCCCCCC(CCCCCCCCCCC(=O)OCC(COC(C)=O)OC(C)=O)OC(C)=O (stereo not drawn)	inactive	

Target: Glutamate receptor ionotropic, kainate 1 (Rattus norvegicus) (UniProt P22756)
Test: NVS_IC_rKAR: NovaScreen (NVS) Ion Channel Assay for rat Kainic Acid Receptors (KAR) (AID 2283334; active = hit-call score of the fitted dose curve at least 0.9, where 1 is the maximum; inactive = score below 0.9)
Procedure: NVS_IC_rKAR is a biochemical, single-readout assay that uses extracted gene-proteins from Rat forebrain membranes in a tissue-based cell-free assay. Measurements were taken 1 hour after chemical dosing in a 48-well plate.NVS_IC_rKAR is one of one assay component(s) measured or calculated from the NVS_IC_rKAR assay. It is designed to make measurements of radioligand binding, a form of binding reporter, as detected with scintillation counting signals by Filter-based radiodetection technology.Data from the assay component NVS_IC_rKAR was analyzed into 1 assay endpoint. This assay endpoint, NVS_IC_rKAR, was analyzed in the positive analysis fitting direction relative to DMSO as the negative control and baseline of activity. Using a type of binding reporter, loss-of-signal activity can be used to understand changes in the binding as they relate to the gene Grik1. Furthermore, this assay endpoint can be referred to as a primary readout, because the performed assay has only produced 1 assay endpoint. To generalize the intended target to other relatable targets, this assay endpoint is annotated to the ion channel intended target family, where the subfamily is ligand-gated ion channel.
Binding assays used specific radioligands (tritiated, iodinated) with non-radioactive competitive displacement ligands in agonist or antagonist protocols (as indicated) and various reference compounds and inhibitors to titrate specific binding to receptors and transporters. Most enzyme assays (CYPs, kinases, phosphatases, proteases, HDACs) used recombinant protein and specific substrates (fluorescence mostly, some colorimetric and radioactive) and inhibitors, followed by a biochemical separation of substrate and product. All assays for the biochemical HTS were initially run in duplicate at a single concentration (10 uM for CYP450 assays and 25 uM for all others). Assay-chemical combinations meeting a pre-defined threshold (e.g., 30% inhibition and other criteria defined below) were then run in singleton concentration-response format with maximum concentration of 20 uM for CYPs and 50 uM for all others. Each assay was run with positive and negative controls, and concurrent controls on every plate. The follow-up (secondary) screen tested active chemical-pairs in concentration series, as well as a few additional assays not tested in the primary screen, some selected negative inactives, and several cases re-run in the concentration series for confirmatory purposes.

Chain of Glutamate receptor ionotropic, kainate 1 (Rattus norvegicus) (P22756 whole entry, looked up): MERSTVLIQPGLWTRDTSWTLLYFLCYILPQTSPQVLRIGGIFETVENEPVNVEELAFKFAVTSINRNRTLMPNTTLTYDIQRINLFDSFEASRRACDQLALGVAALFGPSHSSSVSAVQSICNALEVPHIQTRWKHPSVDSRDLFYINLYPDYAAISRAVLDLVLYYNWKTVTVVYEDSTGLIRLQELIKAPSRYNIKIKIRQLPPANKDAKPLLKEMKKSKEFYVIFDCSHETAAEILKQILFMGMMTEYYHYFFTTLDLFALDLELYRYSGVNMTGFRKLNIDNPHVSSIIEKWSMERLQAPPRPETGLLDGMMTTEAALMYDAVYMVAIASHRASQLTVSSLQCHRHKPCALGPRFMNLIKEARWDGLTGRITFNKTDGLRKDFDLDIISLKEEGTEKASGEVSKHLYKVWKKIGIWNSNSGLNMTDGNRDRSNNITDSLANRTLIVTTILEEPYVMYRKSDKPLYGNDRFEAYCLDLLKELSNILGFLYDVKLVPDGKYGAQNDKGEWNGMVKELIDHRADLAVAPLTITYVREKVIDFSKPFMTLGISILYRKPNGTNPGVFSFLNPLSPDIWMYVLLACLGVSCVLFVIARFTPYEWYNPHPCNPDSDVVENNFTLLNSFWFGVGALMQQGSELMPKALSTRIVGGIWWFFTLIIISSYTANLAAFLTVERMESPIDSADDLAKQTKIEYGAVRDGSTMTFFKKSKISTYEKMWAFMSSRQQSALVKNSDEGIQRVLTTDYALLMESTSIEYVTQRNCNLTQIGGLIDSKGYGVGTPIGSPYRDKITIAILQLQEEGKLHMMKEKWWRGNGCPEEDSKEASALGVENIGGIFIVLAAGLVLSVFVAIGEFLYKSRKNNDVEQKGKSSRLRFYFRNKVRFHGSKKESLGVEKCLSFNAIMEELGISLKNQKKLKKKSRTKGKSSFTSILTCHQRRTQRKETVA

SMILES	outcome
CC(C)COC(=O)CCCCC(=O)OCC(C)C	inactive
O=C(Oc1ccccc1)c1cccc(C(=O)Oc2ccccc2)c1	inactive
COC(=O)CCC(=O)OC	inactive

Target: rat Peripheral-type Benzodiazepine Receptor (PBR), Tspo (gene 24230) (UniProt P16257)
Test: NVS_MP_rPBR: NovaScreen (NVS) Membrane Protein Assay for rat Peripheral-type Benzodiazepine Receptor (PBR) (AID 2283335)
Procedure, shortened: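 Rat kidney membranes; radioligand binding with displacement, filter-based scintillation counting, 1 h incubation. Primary screen in duplicate at 25 uM, actives followed in concentration series; loss of binding vs DMSO.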

Chain of rat Peripheral-type Benzodiazepine Receptor (PBR), Tspo (gene 24230) (P16257 whole entry, looked up): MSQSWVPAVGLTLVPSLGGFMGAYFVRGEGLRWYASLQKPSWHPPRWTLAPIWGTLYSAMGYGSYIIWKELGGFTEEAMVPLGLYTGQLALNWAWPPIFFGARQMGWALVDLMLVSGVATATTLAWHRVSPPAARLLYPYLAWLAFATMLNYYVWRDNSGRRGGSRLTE

SMILES	AC50	outcome
CC(COCC(C)OC(=O)c1ccccc1)OC(=O)c1ccccc1 (stereo not drawn)	17 µM (active)	
CC(C)(O)c1ccc(CNC(=O)c2cccnc2Oc2ccc(F)cc2)cc1	4.31 µM (active)	
Cc1ccc(-c2cc(C(F)(F)F)nn2-c2ccc(S(N)(=O)=O)cc2)cc1		inactive

Target: bovine Gamma-Aminobutyric Acid Type A Receptor Agonist (GABAR Agonist), GABRA1 (gene 780973) (UniProt P08219)
Test: NVS_LGIC_bGABAR_Agonist: NovaScreen (NVS) Ligand-Gated Ion Channel Assay for bovine Gamma-Aminobutyric Acid Type A Receptor Agonist (GABAR Agonist) (AID 2283338)
Procedure, shortened: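 Radioligand binding to bovine cerebellar membranes in agonist format, read by filter-based scintillation counting after 1 h. Primary screen in duplicate at 25 uM, with actives followed in concentration series. Gain of signal versus DMSO.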

Chain of bovine Gamma-Aminobutyric Acid Type A Receptor Agonist (GABAR Agonist), GABRA1 (gene 780973) (P08219 whole entry, looked up): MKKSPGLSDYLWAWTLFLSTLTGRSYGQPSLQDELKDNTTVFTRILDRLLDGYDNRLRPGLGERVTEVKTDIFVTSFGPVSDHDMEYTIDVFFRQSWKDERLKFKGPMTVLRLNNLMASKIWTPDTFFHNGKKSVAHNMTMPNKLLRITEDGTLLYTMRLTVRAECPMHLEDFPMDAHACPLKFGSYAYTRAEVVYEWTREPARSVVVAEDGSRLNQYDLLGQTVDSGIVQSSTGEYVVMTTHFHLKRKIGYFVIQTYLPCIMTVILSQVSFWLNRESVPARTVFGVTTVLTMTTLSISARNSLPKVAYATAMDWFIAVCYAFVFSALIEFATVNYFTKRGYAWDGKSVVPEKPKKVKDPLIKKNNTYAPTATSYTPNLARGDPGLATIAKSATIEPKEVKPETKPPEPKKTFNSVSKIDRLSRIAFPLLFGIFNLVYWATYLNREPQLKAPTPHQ

SMILES	outcome
CC(C)(C)c1ccccc1	inactive
Cc1c(C)c2c(c(C)c1O)CCC(C)(COc1ccc(CC3SC(=O)NC3=O)cc1)O2 (stereo not drawn)	inactive
N[C@@H](Cc1c[nH]c2ccccc12)C(=O)O	inactive
